# From PubChem BioAssay AID652245 (The Scripps Research Institute Molecular Screening Center, 2013)
# About 920 (58%) of roughly 1,600 compounds were called active. So high a share suggests a set chosen from earlier hits. Not all results are given here. A number with no mark means an inactive call.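 Rule for the calls: active = inhibition above the primary screen's cutoff, the mean inhibition of all screened compounds plus 3 SD (cut at about 13% in these data); inactive = the rest.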
# Molecular target: Galanin receptor type 3 (Homo sapiens) (UniProt O60755)
# Assay: GalR3 antagonist hit confirmation, cell-based, fluorescence, triplicate (AID 652245);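 note: 0% = forskolin plus galanin and 100% = forskolin alone with DMSO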
# Conditions: HEK293 GalR3 CNG cAMP biosensor, membrane potential fluorescence; at 3 µM; active compounds read high
# Chain of Galanin receptor type 3 (Homo sapiens) (O60755 1-299 limits assumed): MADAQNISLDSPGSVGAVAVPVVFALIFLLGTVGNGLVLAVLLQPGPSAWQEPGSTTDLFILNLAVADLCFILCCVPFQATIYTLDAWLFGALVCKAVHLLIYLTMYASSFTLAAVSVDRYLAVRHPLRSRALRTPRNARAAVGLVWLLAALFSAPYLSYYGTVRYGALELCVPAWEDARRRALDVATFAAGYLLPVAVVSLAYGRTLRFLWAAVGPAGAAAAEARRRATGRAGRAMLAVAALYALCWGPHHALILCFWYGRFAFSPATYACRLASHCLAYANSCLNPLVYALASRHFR
row,SMILES,inhibition
1,COC(=O)C1=C(c2cc3ccccc3s2)C[C@@H]2CC[C@H]1N2C(=O)NCc1cccc2ccccc12,-2.45%
2,COc1ccc(-n2c(-c3ccccc3)nc3ccccc3c2=O)cc1,7.55%
3,CCCCCCCCCCCCn1ccc(=N)cc1,92.6% (active)
